Data reported in PubChem BioAssay AID1240 (Sanford-Burnham Center for Chemical Genomics, 2008).
Screen size: about 50,000 compounds; about 800 (1.6%) showed an effect of 50% or more. For the sample, strong results were picked, then their nearest neighbours and some compounds at random.

target: Bcl-2-like protein 10 (Homo sapiens) (UniProt Q9HD36); experiment: Phenotype converters, Bcl-B/TR3 peptide binding displacement, primary biochemical FP (AID 1240); settings: GST-Bcl-B / FITC-TR3 peptide fluorescence polarization; stronger effect = higher value; compound at 3.75 mg/L;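 note: 0% = Bcl-B with tracer peptide and DMSO and 100% = tracer peptide lacking Bcl-B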
Sequence (Q9HD36 whole entry, looked up): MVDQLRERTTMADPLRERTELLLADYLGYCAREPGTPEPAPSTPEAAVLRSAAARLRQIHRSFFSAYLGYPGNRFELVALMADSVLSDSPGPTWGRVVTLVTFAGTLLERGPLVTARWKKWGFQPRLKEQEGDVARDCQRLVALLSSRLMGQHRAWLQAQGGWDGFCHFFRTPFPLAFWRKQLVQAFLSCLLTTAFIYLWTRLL

Going from COc1ccc(N2C(=O)c3ccccc3NC2c2ccc(OC)c(CN3C(=O)c4ccccc4C3=O)c2)cc1 (stereo not given) to CCOC(=O)c1ccc(-c2ccc(/C=C3/C(=O)NC(=O)N(c4ccc(OC)cc4)C3=O)o2)cc1, the displacement rises from -4.2% to 86.2%.

Compared with COC(=O)CSc1nc(NC(C)=O)nc(C)c1Br, CCc1c(C)sc(NC(=O)c2cccs2)c1C(=O)OC is lower in displacement: 4.5% for the first, 3.3% for the second.

First: Oc1c(Cl)cc(Br)cc1/C=N/Nc1nc(N2CCOCC2)nc(N2CCOCC2)n1
Second: Nc1nonc1C(=O)N/N=C/c1cc(Cl)cc(Cl)c1O
The displacement of the first is higher: 9.3% for the first, 9% for the second.

First: O=C1/C(=C\Nc2ccccc2O)CCc2ccccc21
Second: O=C1/C(=C\Nc2cc(Cl)ccc2O)CCc2ccccc21
The displacement of the first is lower: 3.8% for the first, 85.9% for the second.

Going from O=C1/C(=C\Nc2ccc3c(c2)OCO3)CCc2ccccc21 to CNc1ccc([N+](=O)[O-])cc1N/C=C1\CCc2ccccc2C1=O, the displacement rises from 48.1% to 126%.

Compared with O=C1/C(=C/Nc2ccccc2NS(=O)(=O)c2ccccc2)CCc2ccccc21, O=C1/C(=C/Nc2ccccc2NS(=O)(=O)c2ccc([N+](=O)[O-])cc2)CCc2ccccc21 is lower in displacement: 10.4% for the first, 8.1% for the second.

First: C[N+]1=C(CC(=O)Nc2ccccc2Cl)c2ccccc2CC1(C)C
Second: O=C(CC(c1ccccc1)c1ccccc1)Nc1ccccc1Br
The displacement of the first is higher: 1.4% for the first, -11.6% for the second.

Going from Cc1ccc2nc(-c3ccc(NC(=O)c4ccc(S(=O)(=O)N5CCCC5)cc4)cc3)sc2c1 to Cc1ccc(-c2csc(NC(=O)c3ccc(S(=O)(=O)N4CCCCCC4)cc3)n2)cc1, the displacement falls from -1.5% to -19%.

Going from Cc1cc(S(=O)(=O)N2CCCC2C(=O)O)c(C)cc1Cl (stereo not given) to CCCCc1c(C)nc2ccc(C(=O)O)cc2c1Cl, the displacement rises from -5.8% to 1%.

Going from O=c1c2c(nc3cc(-c4ccco4)[nH]n13)CCS2 to O=c1c2c(nc3cc(-c4cccs4)[nH]n13)CCS2, the displacement falls from 78.9% to 75.8%.

Compared with Cc1nc2cc(-c3ccco3)[nH]n2c(=O)c1C, O=c1c2c(nc3cc(-c4cccs4)[nH]n13)CCC2 is lower in displacement: 17% for the first, 5.7% for the second.

First: O=c1c2c(nc3cc(-c4ccccc4)[nH]n13)CCS2
Second: O=c1c2c(nc3cc(-c4cccs4)[nH]n13)CCCC2
The displacement of the first is lower: -12.6% for the first, 20.5% for the second.

First: O=C1NC(=O)N(c2ccc3c(c2)OCO3)C(=O)/C1=C/c1ccc(I)o1
Second: Cc1cccc(N2C(=O)NC(=O)/C(=C/c3ccc(-c4ccc(C(=O)O)cc4)o3)C2=O)c1
The displacement of the first is higher: 17.5% for the first, -58.8% for the second.

Compared with COc1cc(/C=N/Nc2ncc(C)c(=O)[nH]2)cc(OC)c1O, COc1ccc(-c2nc3c(n2O)CCC/C3=N\O)cc1OC is higher in displacement: 6.6% for the first, 16.6% for the second.

First: CN(C)c1ccc(NS(=O)(=O)c2ccc(N3C(=O)CCC3=O)cc2)cc1
Second: CCCCOC(=O)Nc1ccc(S(=O)(=O)Nc2cc(C)ccc2C)cc1
The displacement of the first is higher: 19.2% for the first, 7.1% for the second.

First: COc1ccc(N/C(C)=C/C(=O)c2ccc(Cl)cc2)c(OC)c1
Second: COC(=O)c1ccc(-n2c(C)cc(/C=C3\C(=O)NC(=O)N(c4ccc(OC)cc4)C3=O)c2C)cc1
The displacement of the first is lower: 0.8% for the first, 115% for the second.

Compared with CCCCCCC(=O)Nc1nnc(CC(C)C)s1, C/C(=N\NC(=O)CCc1c(C)n[nH]c1C)c1ccc(N)cc1 is higher in displacement: -12.9% for the first, -4% for the second.

Going from CCCC1=NN(c2ccc([N+](=O)[O-])cc2)C(=O)/C1=C\N(C)C to Nc1ncc(-c2ccc([N+](=O)[O-])cc2)cn1, the displacement rises from -5.5% to -4.1%.

First: NC(=O)c1c(NC(=O)Nc2ccc(Cl)cc2)sc2c1CCCC2
Second: O=C(Nc1nc(-c2ccc(Cl)cc2)cs1)c1ccc(S(=O)(=O)N2CCCCC2)cc1
The displacement of the first is higher: 0.8% for the first, -9.5% for the second.

Going from CCOc1ccc(N2COc3ccc4ccccc4c3C2)cc1 to CCOc1ccc(N(CC(=O)Nc2ccccc2OCC)S(=O)(=O)c2ccc(SC)cc2)cc1, the displacement rises from 9.1% to 15.2%.

Going from Oc1c(Br)cc2oc3c(c2c1/C=N/c1ncn[nH]1)CCCC3 to Oc1ccccc1N=Cc1c(O)c(I)cc2oc3c(c12)CCCC3, the displacement rises from 8.5% to 130%.

First: Cc1ccc(N=Cc2c(O)c([N+](=O)[O-])cc3oc4c(c23)CCCC4)cc1C
Second: CC(=O)/C=C/c1oc2ccc([N+](=O)[O-])cc2c1-c1ccc(C)o1
The displacement of the first is lower: -1.4% for the first, 80.9% for the second.

Going from O=C(NCc1cccnc1)C(=O)N1CCCCC1 to O=C(Nc1nc(-c2ccc(F)cc2)cs1)c1ccc(S(=O)(=O)N2CCCCCC2)cc1, the displacement rises from -1.4% to 129%.

Compared with CC(=O)CCc1oc2ccc([N+](=O)[O-])cc2c1-c1ccc(C)o1, COc1cc2nnc(/C=C/C(C)=O)c(-c3ccc(C)o3)c2cc1OC is higher in displacement: 3.5% for the first, 48% for the second.

First: O=C(Nc1ccc(-c2nnc(-c3ccccc3)o2)cc1)c1cccs1
Second: O=C(Nc1ccc(-c2nc3ncccc3o2)cc1)c1cccc(OCc2ccccc2)c1
The displacement of the first is lower: 15.3% for the first, 110% for the second.

Going from C=CCN1C(=O)/C(=C\c2ccc(-c3cccc(Cl)c3)o2)SC1=S to C=CCN1C(=O)/C(=C\c2ccc(-c3ccc(F)c(Cl)c3)o2)SC1=S, the displacement rises from 1.4% to 39.4%.

First: C=CCN1C(=O)/C(=C\c2ccc(-c3cc(Cl)cc(Cl)c3)o2)SC1=S
Second: C=CCN1C(=O)/C(=C\c2ccc(-c3ccc(Cl)c(Cl)c3)o2)SC1=S
The displacement of the first is lower: 1.7% for the first, 50.1% for the second.

Compared with O=C(O)CN1C(=O)/C(=C\c2ccc(-c3ccccc3Cl)o2)SC1=S, C=CCN1C(=O)/C(=C\c2ccc(-c3ccccc3Cl)o2)SC1=S is higher in displacement: -121% for the first, 149% for the second.

Compared with CCOC(=O)c1ccc(-c2ccc(/C=C3/SC(=S)N(CC)C3=O)o2)cc1, C=CCN1C(=O)/C(=C\c2ccc(-c3ccc(C(=O)OCC)cc3)o2)SC1=S is higher in displacement: 31% for the first, 90.3% for the second.

Compared with O=C1/C(=C/c2ccc(-c3cc(Cl)ccc3Cl)o2)SC(=S)N1Cc1ccco1, C=CCN1C(=O)/C(=C\c2ccc(-c3cc(Cl)ccc3Cl)o2)SC1=S is higher in displacement: 14.1% for the first, 65.4% for the second.

Compared with CCOC(=O)c1ccc(-c2ccc(/C=C3/SC(=S)N(CC(=O)O)C3=O)o2)cc1, CCOC(=O)c1ccc(-c2ccc(/C=C3/C(=O)NC(=O)N(c4ccccc4)C3=O)o2)cc1 is higher in displacement: -83.7% for the first, 88.5% for the second.

Compared with O=C1/C(=C\c2ccc(-c3ccccc3Cl)o2)SC(=S)N1Cc1ccccc1, O=C1/C(=C/c2cccc3ccccc23)SC(=S)N1Cc1ccco1 is higher in displacement: 10% for the first, 79.2% for the second.

Compared with O=C(COc1ccc(Cl)cc1Cl)Nc1ccc2c(c1)OCO2, O=C1/C(=C/c2ccc3c(c2)OCO3)SC(=S)N1Cc1ccco1 is higher in displacement: 3.3% for the first, 94.5% for the second.

Compared with Cc1cc(OCC(=O)Nc2ccc(Nc3ccccc3)cc2)ccc1Br, CC(C)COc1ccc(C(=O)Nc2ccc(-c3nc4ccccc4o3)cc2)cc1 is higher in displacement: 1.1% for the first, 10% for the second.

First: O=C(COc1ccc([N+](=O)[O-])cc1)Nc1cc(C(F)(F)F)cc(C(F)(F)F)c1
Second: CC(C)COc1ccc(C(=O)Nc2ccc(-c3nc4ncccc4o3)cc2)cc1
The displacement of the first is lower: -2.6% for the first, 50.1% for the second.

Going from O=C1NC(=Nc2ccc(O)cc2)S/C1=C/C=C/c1ccccc1 to O=C1/C(=C/C=C/c2ccccc2)SC(=S)N1Cc1ccco1, the displacement rises from -5.6% to 99.7%.

Going from CN(C(=O)c1cccs1)c1ccccc1C(=O)O to CN(c1ccccc1C(=O)O)C1SC(=O)N(c2ccccc2)C1=O (stereo not given), the displacement rises from -1.3% to 138%.

First: CC(=O)N(c1ccc(Br)cc1)C1SC(=O)N(c2cccc(C)c2)C1=O (stereo not given)
Second: O=C(O)C(Cc1ccccc1)N1C(=O)/C(=C/c2ccc(Br)cc2)SC1=S (stereo not given)
The displacement of the first is lower: -0.5% for the first, 11.6% for the second.

Going from Brc1ccc2c(c1)Nc1nc3nonc3nc1N2 to O=C1/C(=C/c2cccc(Br)c2)SC(=S)N1Cc1ccco1, the displacement falls from 3.9% to 3.6%.

Compared with COc1ccccc1/C=C1\SC(=S)N(Cc2ccco2)C1=O, O=C1/C(=C/c2ccccc2[N+](=O)[O-])SC(=S)N1Cc1ccco1 is higher in displacement: 1% for the first, 16.5% for the second.

Going from COc1ccc(/C=C2\SC(=S)N(Cc3ccco3)C2=O)cc1OC to O=C1/C(=C/c2ccc(Cl)c(Cl)c2)SC(=S)N1Cc1ccco1, the displacement falls from 21.8% to 14.2%.

Going from O=C1/C(=C/c2ccc(Br)cc2)SC(=S)N1Cc1ccco1 to O=C1/C(=C/c2ccc(O)cc2)SC(=S)N1Cc1ccco1, the displacement falls from 104% to -13.3%.

Compared with C=CCN1C(=O)/C(=C\C=C\c2ccccc2)SC1=S, CCCCN1C(=O)/C(=C/C=C/c2ccccc2)SC1=S is lower in displacement: 6.3% for the first, -0.6% for the second.

Compared with CC(C)C(=O)NC(c1ccc(N(C)C)cc1)c1c(O)ccc2ccccc12 (stereo not given), CCCCOc1ccc(C(=O)Nc2ccc(-c3nc4ncccc4o3)cc2)cc1 is higher in displacement: 6.4% for the first, 10.6% for the second.

Going from CCCC1CCc2nc3ccccc3c(C(=O)O)c2C1 (stereo not given) to O=C(CCN1C(=O)c2ccccc2C1=O)NCC1CCCO1 (stereo not given), the displacement rises from -10.4% to 9.6%.

Compared with O=C(NC12CC3CC(CC(C3)C1)C2)c1ccc(Cl)c(Cl)c1, CN1C(=O)C(=Cc2ccc(-c3ccc(Cl)c(Cl)c3)o2)C(=O)N(C)C1=O is lower in displacement: 6.9% for the first, -3.8% for the second.

First: COc1ccccc1NC(=O)CSc1ncn[nH]1
Second: COc1cc(/C=C2\C(=O)NN(c3ccccc3)C2=O)ccc1OCc1ccccc1F
The displacement of the first is lower: 2.5% for the first, 8.9% for the second.

Compared with FC(F)(F)c1ccccc1CN1CCN(C2CCCCC2)CC1, COc1ccc(N2C(=O)NC(=O)/C(=C\c3cc(C)n(-c4ccc(N5CCOCC5)cc4)c3C)C2=O)cc1 is higher in displacement: 1.4% for the first, 15.9% for the second.

First: CCOc1cc(OCC)cc(C(=O)Nc2ccc(-c3nc4ncccc4o3)cc2)c1
Second: O=C(Nc1ccc2oc(-c3cccnc3)nc2c1)c1cccc(OCc2ccccc2)c1
The displacement of the first is lower: 0.6% for the first, 11% for the second.

Going from C=CCOc1ccc(/C=C2/C(=O)NN(c3ccc(C)c(Cl)c3)C2=O)cc1OC to CCOC(=O)c1ccc(-c2ccc(/C=C3/C(=O)NN(c4cccc(Cl)c4)C3=O)o2)cc1, the displacement falls from 15.5% to -1.9%.

First: CCOC(=O)c1cc(-c2ccc(C=C3C(=O)N(C)C(=O)N(C)C3=O)o2)ccc1Cl
Second: CN1C(=O)C(=Cc2ccc(-c3ccc(Cl)c(C(=O)O)c3)o2)C(=O)N(C)C1=O
The displacement of the first is higher: 111% for the first, 14.5% for the second.

Going from COC(=O)c1ccc(-n2c(C)cc(C=C3C(=O)NC(=S)NC3=O)c2C)cc1 to COc1ccc(N2C(=O)/C(=C/c3ccc(-c4ccc(C(=O)O)cc4)o3)C(=O)NC2=S)cc1, the displacement falls from 24.8% to -28.2%.

Compound COc1ccc(N2C(=O)NC(=O)/C(=C/c3ccc(-c4ccc(C(=O)O)cc4)o3)C2=O)cc1 has a displacement of -10.9%.
